The source of these data is PubChem BioAssay.

Structures are written as SMILES. Calls of active or inactive are those of the source.

The target in assay [1] is Albumin (Bos taurus) (UniProt P02769). In words: bovine serum albumin binders on microarray, profiling panel, artefact control for SMM control protein annotation, biochemical, small-molecule microarray, Alexa647 label, 635/667 nm fluorescence (AID 1118).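 Further: score merges 667 nm emission intensity and signal-to-noise per printed compound spot.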 The settings on record: BSA-A647 binding, fluorescence 635 nm, higher = more signal.
Assay [2] can be described thus: small-molecule microarray binders of probe aXIP, primary screen, biochemical, NeuroSMM set, 635/667 nm fluorescence (AID 1119).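 Further: probe is the protein aXip251-270 applied at 1 µg/mL to compound-printed slides; binding of probe to printed compounds measured as 667 nm fluorescence plus signal to noise.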 The settings on record: higher = more signal, called active from +8 up or from −8 down.
Assay [3] is described as follows: small-molecule binders of probe aNOTCH3, primary screen, biochemical, small-molecule microarray, 635/667 nm fluorescence (AID 1120).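 Further: probe is a biotin-tagged antibody raised against NOTCH3 rather than NOTCH3 protein; score merges spot fluorescence near 667 nm with spot signal to noise.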 The settings on record: higher = more signal.
The nature of assay [4]: small-molecule binders of probe aNOTCH2, primary screen, biochemical, small-molecule microarray, 635/667 nm fluorescence (AID 1121).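 Further: score merges feature fluorescence read at 667 nm with its signal to noise.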 The settings on record: higher = more signal.
For assay [5], the target named is Carbonic anhydrase 2 (Homo sapiens) (UniProt P00918). The assay can be described thus: CAII small-molecule binders, profiling panel, biochemical, small-molecule microarray, Alexa647-labelled CAII (AID 1122). To be noted: CAII-A647 binding fluorescence, higher = more signal.
Assay [6] is described as follows: COS7 lysate on small-molecule microarray, probe aHis, 635 nm (AID 1123).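 Further: z-score combines 667nm fluorescence intensity with signal-to-noise per printed compound spot.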 To be noted: COS7 cell lysate, fluorescence, higher = more signal.
Assay [7] can be described thus: compound binding in COS7 lysate, probe aLAP1, primary screen, cell lysate, small-molecule microarray (AID 1124).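 Further: lysate comes from COS7 cells expressing LAP1 and is applied at 0.3 µg/mL; score merges spot fluorescence near 667 nm with signal-to-noise over triplicate slides.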 The settings on record: probe aLAP1, fluorescence, higher = more signal.
The subject of assay [8] is Sam68 (KHDRBS1). In words: Sam68 small-molecule binders, primary screen, biochemical, small-molecule microarray, 635 nm fluorescence (AID 1125).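 Further: score merges 667 nm channel intensity with signal to noise over triplicate slides.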 The settings on record: small-molecule microarray binding, higher = more signal.
Assay [9] deals with Chordin-like protein 2 (CHRDL2). The assay can be described thus: CHRDL2 small-molecule binders, primary screen, biochemical, small-molecule microarray, 635 nm fluorescence (AID 1126).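 Further: printed compound slides probed with Chrdl2 protein at 4 µg/mL for 1 h at 4 C; score merges 667 nm emission intensity with signal to noise over three replicate slides.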 The settings on record: small-molecule microarray binding, fluorescence 635 nm; higher = more signal.
The target in assay [10] is Concanavalin-A (Canavalia ensiformis) (UniProt P02866). In words: ConA small-molecule binders, primary screen, artefact control for SMM control protein annotation, biochemical, small-molecule microarray, Alexa647 label, 635 nm (AID 1127).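 Further: z combines 667 nm emission intensity with signal-to-noise across three replicate slides.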 To be noted: ConA-A647 binding fluorescence, higher = more signal.
The nature of assay [11]: anti-His antibody binders, primary screen, artefact control for SMM control protein annotation, biochemical, small-molecule microarray, 635 nm fluorescence (AID 1128).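 Further: score merges feature fluorescence with signal-to-noise for each printed compound spot.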 To be noted: anti-His Alexa647 antibody binding, higher = more signal.
The subject of assay [12] is Human papillomavirus type 1a E7 protein (residues 1-88). In words: HPV1a E7 small-molecule binders, primary screen, biochemical, small-molecule microarray, residues 1-88, 635 nm (AID 1129). The settings on record: small-molecule microarray binding, fluorescence 635 nm; higher = more signal.
The target of assay [13] is Focal adhesion kinase 1 (Homo sapiens) (UniProt Q05397). The assay can be described thus: small-molecule microarray binders of FAK, primary screen, biochemical, 635/667 nm fluorescence, BSA, DTT (AID 1130).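 Further: composite of spot emission at 667 nm and signal to noise over triplicate slides.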 The settings on record: PTK2 binding, 635 nm fluorescence, higher = more signal.
Assay [14] relates to Fibrinogen (Alexa647-labelled). In words: fibrinogen binders on compound microarrays, profiling panel, artefact control for SMM control-protein annotation, biochemical, small-molecule microarray, 635/667 nm fluorescence (AID 1131).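 Further: z-score merges 667 nm fluorescence with per-spot signal-to-noise over triplicate slides.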 The settings on record: fibrinogen-A647 binding fluorescence, higher = more signal.
For assay [15], the target named is Follistatin (Homo sapiens) (UniProt P19883). The assay can be described thus: follistatin binders on small-molecule microarrays, primary screen, biochemical, small-molecule microarray, 635/667 nm fluorescence (AID 1132). To be noted: FST binding, 635 nm fluorescence, higher = more signal.
In assay [16] the target is Fibroblast growth factor 2 (Homo sapiens) (UniProt P09038). The assay can be described thus: FGF2 binders on small-molecule microarrays, primary screen, biochemical, small-molecule microarray, 635/667 nm fluorescence (AID 1133). The settings on record: small-molecule microarray binding, FGF2, fluorescence 635/667; higher = more signal.
Assay [17] in a line: mitochondrial membrane potential change in A549 cells, profiling panel, cell-based, JC-1 fluorescence, basal, 24 h, 100 nL (AID 1138).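 Further: A549 lung adenocarcinoma cells under basal conditions with no added stimulus; test concentration not given here.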 The settings on record: higher = more signal.
Assay [18] relates to Lefty1. The assay can be described thus: Lefty1 binders on small-molecule microarrays, primary screen, biochemical, small-molecule microarray, 635/667 nm fluorescence (AID 1139). To be noted: small-molecule microarray binding, fluorescence 635/667; higher = more signal.
Assay [19] relates to wheat germ agglutinin (Triticum aestivum), Alexa647-labelled. The assay can be described thus: wheat germ agglutinin binders on compound microarrays, profiling panel, artefact control for SMM control-protein annotation, biochemical, small-molecule microarray, 635/667 nm fluorescence (AID 1140).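 Further: score merges 667 nm feature emission with signal to noise over triplicate slides.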 The settings on record: WGA-A647 binding, 635 nm fluorescence, higher = more signal.

For assay [20], the target named is Luciferin 4-monooxygenase (Photinus pyralis) (UniProt P08659). The assay can be described thus: firefly luciferase enzyme inhibitors, primary screen, biochemical, luminescence, purified enzyme, 2006 set (AID 1141).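 Further: cell-free assay with purified firefly luciferase at 100 ng per well in PBS; test concentration not given here.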 To be noted: SteadyGlo luminescence, 30 min, higher = more signal, called active from +8 up or from −8 down.
Luciferin 4-monooxygenase (Photinus pyralis), sequence (P08659 whole entry, looked up): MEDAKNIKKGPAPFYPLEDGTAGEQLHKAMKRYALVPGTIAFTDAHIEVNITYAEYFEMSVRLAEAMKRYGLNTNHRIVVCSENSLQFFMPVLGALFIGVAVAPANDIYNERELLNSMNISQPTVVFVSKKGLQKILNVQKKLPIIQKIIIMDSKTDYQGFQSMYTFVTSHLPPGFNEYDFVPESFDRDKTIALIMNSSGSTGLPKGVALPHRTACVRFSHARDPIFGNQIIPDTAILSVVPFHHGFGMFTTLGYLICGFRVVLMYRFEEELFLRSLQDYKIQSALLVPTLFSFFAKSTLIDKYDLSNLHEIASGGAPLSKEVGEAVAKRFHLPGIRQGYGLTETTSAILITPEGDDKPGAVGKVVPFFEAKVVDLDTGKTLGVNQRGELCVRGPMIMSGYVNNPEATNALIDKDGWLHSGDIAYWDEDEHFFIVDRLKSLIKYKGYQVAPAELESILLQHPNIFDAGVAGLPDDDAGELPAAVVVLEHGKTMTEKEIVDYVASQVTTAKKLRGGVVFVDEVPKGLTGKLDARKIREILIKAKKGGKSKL

Follistatin (Homo sapiens), sequence (P19883 whole entry, looked up): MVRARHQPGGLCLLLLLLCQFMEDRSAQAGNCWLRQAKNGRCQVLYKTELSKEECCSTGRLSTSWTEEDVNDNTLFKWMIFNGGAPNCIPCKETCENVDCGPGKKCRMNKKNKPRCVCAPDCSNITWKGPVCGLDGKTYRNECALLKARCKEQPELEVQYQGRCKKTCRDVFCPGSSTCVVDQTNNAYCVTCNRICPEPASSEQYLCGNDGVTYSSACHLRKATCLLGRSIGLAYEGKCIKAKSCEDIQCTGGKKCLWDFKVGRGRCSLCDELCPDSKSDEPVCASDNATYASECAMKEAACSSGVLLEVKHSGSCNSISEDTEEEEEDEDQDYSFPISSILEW
Concanavalin-A (Canavalia ensiformis), sequence (P02866 whole entry, looked up): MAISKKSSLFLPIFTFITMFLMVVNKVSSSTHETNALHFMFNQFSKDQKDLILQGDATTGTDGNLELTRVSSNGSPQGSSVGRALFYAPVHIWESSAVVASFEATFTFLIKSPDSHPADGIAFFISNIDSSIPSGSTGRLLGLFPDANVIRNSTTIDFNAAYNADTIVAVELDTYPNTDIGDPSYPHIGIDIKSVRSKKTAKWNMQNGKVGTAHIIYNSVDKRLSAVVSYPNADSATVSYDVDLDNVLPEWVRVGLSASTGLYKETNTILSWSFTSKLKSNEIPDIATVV
Albumin (Bos taurus), sequence (P02769 whole entry, looked up): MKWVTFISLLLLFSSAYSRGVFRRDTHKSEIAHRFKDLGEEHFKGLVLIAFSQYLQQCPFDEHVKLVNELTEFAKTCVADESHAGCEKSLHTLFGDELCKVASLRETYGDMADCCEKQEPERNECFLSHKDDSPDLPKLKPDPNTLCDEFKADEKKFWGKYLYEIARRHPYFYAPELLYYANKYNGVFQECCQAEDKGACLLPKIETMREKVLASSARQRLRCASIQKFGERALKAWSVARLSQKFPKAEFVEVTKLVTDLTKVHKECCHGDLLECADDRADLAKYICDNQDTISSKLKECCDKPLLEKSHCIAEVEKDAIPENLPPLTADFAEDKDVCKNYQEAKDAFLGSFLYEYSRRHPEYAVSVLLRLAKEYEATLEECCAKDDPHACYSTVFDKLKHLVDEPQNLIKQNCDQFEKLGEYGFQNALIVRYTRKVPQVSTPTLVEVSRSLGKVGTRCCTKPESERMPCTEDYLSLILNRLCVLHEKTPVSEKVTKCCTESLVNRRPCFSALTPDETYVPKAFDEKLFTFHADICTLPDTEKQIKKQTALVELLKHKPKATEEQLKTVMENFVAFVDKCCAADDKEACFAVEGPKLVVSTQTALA
Fibroblast growth factor 2 (Homo sapiens), sequence (P09038 whole entry, looked up): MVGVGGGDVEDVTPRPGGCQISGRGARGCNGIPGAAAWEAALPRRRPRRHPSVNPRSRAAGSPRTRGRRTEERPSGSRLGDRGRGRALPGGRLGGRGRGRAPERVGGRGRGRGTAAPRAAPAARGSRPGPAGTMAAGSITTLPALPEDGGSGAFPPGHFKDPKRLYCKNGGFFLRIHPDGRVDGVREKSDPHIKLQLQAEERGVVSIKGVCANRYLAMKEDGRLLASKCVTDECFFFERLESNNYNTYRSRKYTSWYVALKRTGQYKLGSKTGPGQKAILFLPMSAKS
Focal adhesion kinase 1 (Homo sapiens), sequence (Q05397 whole entry, looked up): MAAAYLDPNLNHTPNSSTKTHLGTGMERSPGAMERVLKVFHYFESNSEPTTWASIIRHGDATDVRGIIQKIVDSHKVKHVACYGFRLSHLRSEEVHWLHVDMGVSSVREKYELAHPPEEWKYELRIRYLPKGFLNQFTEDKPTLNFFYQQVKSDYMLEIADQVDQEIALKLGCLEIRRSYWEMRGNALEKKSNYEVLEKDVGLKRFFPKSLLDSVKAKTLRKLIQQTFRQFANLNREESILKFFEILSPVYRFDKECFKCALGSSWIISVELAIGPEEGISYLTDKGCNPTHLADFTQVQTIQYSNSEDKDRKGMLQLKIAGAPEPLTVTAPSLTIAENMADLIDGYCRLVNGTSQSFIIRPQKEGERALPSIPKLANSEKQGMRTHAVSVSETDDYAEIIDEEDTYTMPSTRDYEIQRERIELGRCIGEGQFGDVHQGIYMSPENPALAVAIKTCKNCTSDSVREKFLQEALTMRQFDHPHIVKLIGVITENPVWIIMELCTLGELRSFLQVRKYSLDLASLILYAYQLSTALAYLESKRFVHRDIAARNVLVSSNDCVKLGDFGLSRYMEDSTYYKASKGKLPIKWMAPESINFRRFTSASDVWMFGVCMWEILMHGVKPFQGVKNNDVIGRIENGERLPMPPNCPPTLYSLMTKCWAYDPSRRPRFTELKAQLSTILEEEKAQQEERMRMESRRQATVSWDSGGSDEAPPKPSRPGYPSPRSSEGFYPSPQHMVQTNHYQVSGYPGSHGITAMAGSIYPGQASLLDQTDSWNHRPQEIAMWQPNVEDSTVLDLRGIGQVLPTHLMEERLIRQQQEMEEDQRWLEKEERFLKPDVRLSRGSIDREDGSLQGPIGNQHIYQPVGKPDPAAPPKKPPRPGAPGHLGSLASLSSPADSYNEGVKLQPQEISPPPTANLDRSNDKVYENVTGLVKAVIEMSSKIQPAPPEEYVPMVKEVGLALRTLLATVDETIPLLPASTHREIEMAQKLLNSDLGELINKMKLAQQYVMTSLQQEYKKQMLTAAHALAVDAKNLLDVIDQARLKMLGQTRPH

For the compound `CC(C)N1C(=O)[C@@]2(c3ccc([N+](=O)[O-])cc3)CC(=O)N(CC34CC5CC(CC(C5)C3)C4)[C@@H]2c2ccc(CO)cc21`, the composite z-score in assay [1] is -0.747; in [3] it was 0.49; in assay [4], -0.237; in assay [5], -0.531; in assay [6], 0.773; in assay [7], 0.632. In addition, the composite z-score in assay [8] was -0.507; in assay [9], -1.27; in assay [10], 0.134; in [11], -0.193; in assay [12], -1.05; in [13] it was -0.553. Moreover, the composite z-score is -1.1 in [14]; 0.0163 in assay [15]; -0.934 in assay [16]; 0.0347 in [18]; 1.23 in [19]. Moreover, in [2], the composite Z-score is -0.0775 (inactive). Besides, the z-score in [17] is 0.58; in assay [20] it was -0.322 (inactive).
On to `[N-]=[N+]=NCc1ccccc1[C@H]1OC(c2ccc(OCCCO)cc2)=N[C@@]1(CCS(=O)(=O)c1ccccc1)C(=O)N1CCOCC1`, for which the composite z-score in assay [1] came out at 1.05; in assay [3], 0.515; in assay [4], 0.268; in [5] it was 0.819; in assay [6] it was 3.05; in assay [7], 0.362. The composite z-score was 1.3 in assay [8]; -0.584 in [9]; 1.11 in [10]; 0.997 in assay [11]; 0.871 in assay [12]; 0.176 in assay [13]. In addition, the composite z-score was 1.04 in assay [14]; 1.31 in [15]; 1.01 in assay [16]; -0.0664 in assay [18]; 1.35 in [19]. Further, in assay [2], the composite Z-score was 1.09 (inactive). Moreover, the z-score in assay [17] was -0.988; in assay [20], -1.26 (inactive).
Take `CC(=O)Nc1cc(Br)ccc1C(=O)O`: the composite z-score in [1] is 0.782; in [3] it was -0.0142; in assay [4], -0.0502; in assay [5] it was 0.363; in assay [6] it was 0.385; in assay [7] it was -0.0197. For the same compound, the composite z-score in [8] was 0.402; in assay [9], -0.421; in assay [10], 0.984; in assay [11] it was 0.0952; in [12], 0.747; in assay [13], -0.0817. The composite z-score was 0.805 in assay [14]; 0.0564 in assay [15]; -0.129 in assay [16]; -0.0658 in [18]; 0.625 in [19]. The composite Z-score in assay [2] is -0.705 (inactive). Moreover, the z-score was 0.204 in [17] and -0.592 (inactive) in [20].
As to `COc1c(C)cc(-c2cc3c(c(-c4ccc(Oc5ccccc5)cc4)n2)[Si](C(C)C)(C(C)C)OC3)cc1C`, the composite z-score in assay [1] is -0.237; in assay [3] it was 0.0208; in assay [4], 0.0016; in [5] it was -0.229; in [6] it was -0.202; in assay [7], 0.151. Also, the composite z-score is -1.07 in assay [8]; -0.206 in assay [9]; -0.52 in [10]; -0.271 in assay [11]; -0.582 in assay [12]; -0.0939 in assay [13]. Moreover, the composite z-score in assay [14] is -0.551; in assay [15], -0.228; in [16] it was 0.515; in assay [18], 0.38; in [19] it was -0.0472. Also, the composite Z-score in [2] is -0.591 (inactive). Moreover, the z-score in [17] is 0.577; in assay [20] it was 0.279 (inactive).
For `CCOC(=O)C1=CC[C@@H](c2ccccc2)N(S(=O)(=O)c2ccc(C)cc2)[C@H]1C(=O)OCC`, the composite z-score in assay [1] was 0.744; in [3] it was 0.421; in assay [4], 0.144; in [5] it was 0.413; in [6], 1.22; in assay [7], 0.748. In addition, the composite z-score in assay [8] was 1.12; in [9], -0.361; in assay [10], -0.515; in [11] it was 0.558; in [12] it was 1.2; in [13] it was 1.17. Also, the composite z-score was 0.0499 in assay [14]; 0.305 in [15]; -0.128 in assay [16]; -0.238 in [18]; 0.951 in assay [19]. Further, the composite Z-score in assay [2] was 0.615 (inactive). In addition, the z-score is 1.84 in assay [17] and 0.693 (inactive) in [20].
Consider `O=C1C[C@@](C(=O)NC2CC2)(c2ccc([N+](=O)[O-])cc2)[C@@H](c2ccc(CO)cc2)N1CC12CC3CC(CC(C3)C1)C2`, for which the composite z-score was 0.374 in assay [1]; -0.0236 in assay [3]; -0.0091 in [4]; 0.22 in assay [5]; 0.681 in assay [6]; -0.107 in [7]. The composite z-score is 0.684 in assay [8]; -0.203 in assay [9]; 1 in assay [10]; 0.294 in assay [11]; 0.831 in assay [12]; 0.473 in assay [13]. Besides, the composite z-score was found to be 0.934 in assay [14]; 1.21 in assay [15]; 0.0882 in assay [16]; 0.427 in [18]; 0.553 in assay [19]. Also, the composite Z-score in assay [2] is -0.172 (inactive). For the same compound, the values for the z-score in [17] and in assay [20] were 0.0799 and 1.12 (inactive), respectively.
`[N-]=[N+]=Nc1ccccc1[C@H]1OC(c2ccc(OCCCO)cc2)=N[C@@]1(CCS(=O)(=O)c1ccccc1)C(=O)O`: the composite z-score in [1] is 0.622; in assay [3], -0.0647; in assay [4] it was 0.0278; in assay [5], 0.419; in assay [6] it was 2.77; in assay [7], 0.425. Moreover, the composite z-score is 0.0569 in assay [8]; -0.378 in [9]; 0.475 in [10]; 1.2 in assay [11]; 0.478 in assay [12]; 0.042 in [13]. Also, the composite z-score is 0.773 in [14]; 0.395 in assay [15]; 0.174 in assay [16]; -0.782 in assay [18]; 0.85 in assay [19]. Besides, in assay [2], the composite Z-score was 0.254 (inactive). The z-score was -1.72 in [17] and -12.4 (active) in assay [20].
In the case of `CN(C)CCCCCCNC(=O)[C@H]1C[C@H]2C(=O)N[C@@H](CCCCN)C(=O)N2[C@H]1c1ccc(O)cc1`, the composite z-score in [1] was 0.987; in assay [3], 1.78; in [4], 0.657; in [5] it was 0.586; in assay [6], 4.3; in [7], 1.16. In addition, the composite z-score in [8] is 1.34; in assay [9], 1.45; in [10] it was 1.25; in assay [11], 3.12; in [12], 1.31; in assay [13], -0.108. The composite z-score in [14] is 0.953; in [15] it was 1.44; in assay [16], 1.61; in assay [18] it was 1.75; in [19] it was 1.36. Further, the composite Z-score in assay [2] was 5.54 (inactive). The values for the z-score in assay [17] and in assay [20] were 0.868 and -0.62 (inactive), respectively.
As for `COCC(=C=CC[C@@H](O)c1ccc(CO)o1)CCO`, the composite z-score is -0.606 in assay [1]; -0.215 in assay [3]; -0.118 in assay [4]; 0.349 in [5]; -0.185 in [6]; 1.51 in assay [7]. Besides, the composite z-score was 0.101 in [8]; 0.689 in assay [9]; 0.188 in assay [10]; -0.145 in [11]; 0.114 in assay [12]; -0.29 in [13]. For the same compound, the composite z-score in assay [14] is -0.23; in [15], 1.24; in [16], 0.958; in assay [18], 1.24; in assay [19], 0.43. In addition, in [2], the composite Z-score was 0.111 (inactive). In addition, the z-score in assay [17] is -0.0212; in assay [20] it was -0.877 (inactive).
